The source of these data is the supplement of paper PMC9897528.

Values without a mark were called inactive.
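Note: conidia screened in RPMI 1640 medium under 5% CO2, growth read by spectrophotometer, medium with 0.5% DMSO serving as the untreated reference.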

In this test the test system is Scedosporium aurantiacum CBS 136046. As to the kind of experiment: growth inhibition relative to DMSO control (OD600); higher = more antifungal activity, active = 80 or more; extreme values may be limits of the assay. As to conditions: 5 µM; 72 h; 37 °C.
Turning to `Cc1ccc(N2CCC(CCOc3ccc(S(C)(=O)=O)cc3)CC2)nn1`, the growth inhibition is 24.5%. The figure for `Cn1cncc1[C@@](N)(c1ccc(Cl)cc1)c1ccc2c(c1)c(-c1cccc(Cl)c1)cc(=O)n2C` is 11.3%; for `OCCC#Cc1nc(-c2ccc(F)cc2)c(-c2ccncc2)n1CCCc1ccccc1` it is 13.8%; for `COc1c(NC(=O)[C@H]2CC[C@@H](COc3ccc([N+](=O)[O-])cc3)CC2)c(F)cc2c(=O)c(C(=O)O)cn(C3CC3)c12` it is 15.5%. For `FC(F)(F)c1cc(C(F)(F)F)c2ccc3nc(-c4nnco4)cn3c2n1`, the growth inhibition was 4.29%.

As for `CCCCSc1nc(N)c2[nH]c(=O)c(=O)n(Cc3ccccc3)c2n1`, the growth inhibition was 6.53%. The figure for `CONC(=N)c1ccc(-c2ccc(-c3ccc(C(=N)NOC)cc3)o2)cc1` is 29.9%; for `COc1cc(Cc2cnc(N)nc2N)cc(OC)c1OC` it is 0.169%; for `O=C(O)c1sccc1S(=O)(=O)n1ccc2cc(Br)ccc21` it is 14.6%. The figure for `O=C(O)c1ccc(-c2ccc(O[C@H]3O[C@H](CO)[C@@H](O)[C@H](O)[C@@H]3O)cc2)cc1` is 10.9%. The figure for `Nc1nc(=O)c(Br)c(-c2ccccc2)[nH]1` is 0.62%. `N=C(N)c1ccc(COc2ccc(Cl)cc2)cc1`: the growth inhibition is 19.9%.

For `Cc1nc2ccc(Oc3ccccc3)cc2c2c1CCN2CCc1ccccc1`, the growth inhibition was 54.5%. The figure for `CCc1ccccc1OCCN1CCCCCC1` is 26.2%. The figure for `Cc1c(CN(C)C(=O)/C=C/c2cnc3c(c2)C(C)(C)C(=O)N3)oc2ccccc12` is 19.3%; for `O=C(c1ccc(F)cc1)N1CCN2C(=O)c3ccccc3C12c1ccccc1` (stereo not drawn) it is 12.5%; for `CC[N+]1(C/C2=C/CCCCCC2)CCC(NC(=O)C2c3cc(Cl)ccc3Oc3ccc(Cl)cc32)CC1` (stereo not drawn) it is 9.71%.

As for `O=[N+]([O-])c1cn(Cc2nc(O)nc(O)c2Br)cn1`, the growth inhibition is 20.5%. The figure for `CCn1cc(C(=O)O)c(=O)c2cc(F)c(N3CCNC(C)C3)c(F)c21` (stereo not drawn) is 4.34%; for `CC[C@@]1(O)C(=O)OCc2c1cc1n(c2=O)Cc2cc3c(CN(C)C)c(O)ccc3nc2-1` it is 21.5%. The figure for `CC(C)(C)c1cc(CCC(=O)N2CCC2)cc(C(C)(C)C)c1O` is 11.9%; for `CN(C)CCNC(=O)c1cccc2cccnc12` it is 2.13%; for `CCc1cc(Cc2cnc(N)nc2N)cc2c1N(C)CCC2C` (stereo not drawn) it is 16.8%. With `O=C(/C=C/n1cnc(-c2cc(C(F)(F)F)cc(C(F)(F)F)c2)n1)NNc1cnccn1`, the growth inhibition was 26.3%. The figure for `O=c1nc(N2CCN(CC3CCCCC3)CC2)sc2c([N+](=O)[O-])cc(C(F)(F)F)cc12` is 28.5%. As for `O=c1[nH]c(=O)n(Cc2cccc(Oc3ccccc3)c2)cc1Nc1ccccc1`, the growth inhibition is 12.7%. The figure for `O=C(O)c1ccccc1Sc1ncnc2sc3c(c12)CCC3` is 1.9%. With `CCc1nc2ccccn2c1C(=O)NCc1ccccc1`, the growth inhibition is 13%. Regarding `N#Cc1c(F)c(Cl)c(NCc2ccccc2)c(C#N)c1F`, the growth inhibition is 38.1%. The figure for `O=C(O)C(Cc1c[nH]c2ccccc12)N1C(=O)c2ccccc2C1=O` (stereo not drawn) is 19.9%; for `NCCCc1ccccc1C(=O)Nc1ncc([N+](=O)O)s1` it is 0%; for `O=C(Nc1ccc(N2CCN(C(=O)c3ccccc3)CC2)cc1)c1ccc2c(c1)OCO2` it is 16.5%.

As to `COc1ccc(C(C)(C)C)cc1NC(=O)C(=O)c1ccc(OCCN2CCOCC2)c2ccccc12`, the growth inhibition is 9.3%.

For the compound `CCCNc1ccc(S(=O)(=O)Nc2cc(C)on2)cc1`, the growth inhibition was 0.262%. The figure for `N[C@H]1CCC[C@H]1C(=O)O` is 4.68%; for `Clc1cccc(-c2nnc(-c3ccccc3)o2)c1` it is 1.29%. On to `COc1nc2ccc(Br)cc2cc1[C@@H](c1ccccc1)[C@@](O)(CCN(C)C)c1cccc2ccccc12`, for which the growth inhibition is 43.6%.

For the compound `O=S(=O)(Nc1ccccc1)c1ccc(NC(=S)Nc2ccccc2)cc1`, the growth inhibition was 24.2%.
